Experimental data taken from PubChem BioAssay (NCI).
This is part of a sample that, as a whole, favours compounds with a hit. Of some 79,000 tested, about 15% had one in any assay. Calls of active or inactive are those of the source. Rule as the data show it: active = growth inhibition above about 70%; inactive = the rest.

Assay: NCI Yeast Anticancer Drug Screen. Data for the rad50 strain (AID 155);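 also: 0% = growth of vehicle-only cultures of the same strain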
Conditions: S. cerevisiae rad50 strain growth inhibition, active compounds read high; at 50.0 µM unless noted
How it was run: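 Vehicle-treated cultures provide the reference for the growth inhibition reported for compound-exposed, repair-deficient yeast.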

For CCCCCCCCOC(=O)NC1c2ccccc2Oc2c(C)cccc21 (configuration not stated), which growth inhibition is on record?
Its growth inhibition is 1.7% (inactive).

For CC(=O)Nc1nnn(C)n1, which growth inhibition is on record?
Its growth inhibition is -4.65% (inactive).

Which growth inhibition does the source give for CNC(=O)C(C(=O)NC)c1ccccc1 here?
The growth inhibition was 8.05% (inactive).

For O=[n+]1c2c(n([O-])c3ccccc31)CCCCCCCCCC2, which growth inhibition is on record?
The growth inhibition was -52.6% (inactive).

For CCOC(=O)c1cc(C)ncc1N, which growth inhibition is on record?
Its growth inhibition is 9.85% (inactive).

Which growth inhibition does the source give for CC[N+](CC)(CC)Cc1cn(S(=O)(=O)c2ccccc2)c2ccccc12 here?
Its growth inhibition is 4.3% (inactive).

For N#CCCC1(CCC#N)CCCC(CCC#N)(CCC#N)C1=O, which growth inhibition is on record?
Its growth inhibition is 2% (inactive).

For Clc1ccc2c(c1)C(=P(c1ccccc1)(c1ccccc1)c1ccccc1)c1cc(Cl)cc(Cl)c1-2, which growth inhibition is on record?
The growth inhibition was 83.7% (active).

Which growth inhibition does the source give for CCCCN1CCC(N)=NC1=O here?
The growth inhibition was 10.1% (inactive).

Which growth inhibition does the source give for CC1CCCN1CCOC(=O)C(c1ccccc1)C1CCCC1 (configuration not stated) here?
Its growth inhibition is -4.65% (inactive).

Which growth inhibition does the source give for CCc1n[nH]c(=O)n1-n1c(C)ccc1C here?
The growth inhibition was -15.8% (inactive).

Which growth inhibition does the source give for NC(Cc1cc(Br)c(Oc2ccc(O)cc2)c(Br)c1)C(=O)O (configuration not stated) here?
Its growth inhibition is 19.8% (inactive).

For Cn1c(=O)c2[nH]c(Nc3cccc(Cl)c3)nc2n(C)c1=O, which growth inhibition is on record?
Its growth inhibition is -26.3% (inactive).

Which growth inhibition does the source give for NC(N)=NC(N)=Nc1cc(Cl)c(Cl)cc1Cl here?
The growth inhibition was 98.2% (active).

With O=C1C=CC=C/C1=C1/SC(c2ccccc2)=C(O)N1c1ccccc1 as the compound, how does the growth inhibition read?
The growth inhibition was -40.2% (inactive).

For CC(=O)C(C)(CC#N)C(CC=O)CCC#N (configuration not stated), which growth inhibition is on record?
The growth inhibition was 15.9% (inactive).

For Cc1c2ccncc2c(C)c2c1[nH]c1ccc(O)cc12, which growth inhibition is on record?
Its growth inhibition is 16.9% (inactive).

For CC1(C)OC(=O)N=C1c1ccccc1Cl, which growth inhibition is on record?
The growth inhibition was -18.1% (inactive).

With O=Nc1c(O)c2ccccc2[nH]c1=O as the compound, how does the growth inhibition read?
Its growth inhibition is 15.6% (inactive).

Which growth inhibition does the source give for Cc1ccc2[nH]c(C(=O)O)cc2c1 here?
The growth inhibition was 31.1% (inactive).

Assay: NCI Yeast Anticancer Drug Screen. Data for the mec2-1 strain (AID 157)
Conditions: S. cerevisiae mec2-1 strain, active compounds read high; at 50.0 µM unless noted
How it was run: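 Each compound was tested on mec2-1 yeast, a strain altered in DNA damage repair or cell cycle control. Growth inhibition is reported relative to vehicle.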

With CCCOC(=O)c1ccc([N+](=O)[O-])cc1 as the compound, how does the growth inhibition read?
Its growth inhibition is 4.2% (inactive).

For O=C1OC2C(O)C(CO)OC2n2c1cc(=O)[nH]c2=O (configuration not stated), which growth inhibition is on record?
The growth inhibition was 13.9% (inactive).

For CNCCc1cn(C2OC(CO)C(O)C(O)C2O)cn1 (configuration not stated), which growth inhibition is on record?
The growth inhibition was -17.6% (inactive).

With NC(=O)C1CC1 as the compound, how does the growth inhibition read?
Its growth inhibition is 2.25% (inactive).

For NC(=O)c1ccc(-c2csc(=S)[nH]2)s1, which growth inhibition is on record?
The growth inhibition was -9.7% (inactive).

With OCCNc1ncnc2c1ncn2C1OC(CO)C(O)C1O (configuration not stated) as the compound, how does the growth inhibition read?
Its growth inhibition is 5.25% (inactive).

Which growth inhibition does the source give for CC1SCc2nc3ccccc3n21 (configuration not stated) here?
Its growth inhibition is -10.8% (inactive).

Which growth inhibition does the source give for CNC(=O)C1C(=O)NC(=O)C1=C1CCCC1 (configuration not stated) here?
The growth inhibition was -1.1% (inactive).

For O=C1OCCOCCOCCOCCOCCOC(=O)c2cccc1n2, which growth inhibition is on record?
The growth inhibition was 12.2% (inactive).

For O=S=Nc1c(Cl)cc(Cl)cc1Cl, which growth inhibition is on record?
Its growth inhibition is -20.1% (inactive).

Which growth inhibition does the source give for ClCc1ccccc1C(c1ccccc1)c1ccccc1 here?
The growth inhibition was 20.4% (inactive).

With CC(C)(C)NC(=O)CCCl as the compound, how does the growth inhibition read?
The growth inhibition was 14.4% (inactive).

Which growth inhibition does the source give for O=C(c1ccccc1)c1ccc2c(Cl)ccc3c2c1CC3 here?
The growth inhibition was -21.3% (inactive).

For COC(=O)c1cc(C)n(C)c(=O)c1CN, which growth inhibition is on record?
Its growth inhibition is 4.85% (inactive).

With CN(C)C(=O)NN1CCCCCC1 as the compound, how does the growth inhibition read?
The growth inhibition was 13.9% (inactive).

Which growth inhibition does the source give for COC(=O)N/N=C(/CCC(=O)Nc1ccc(C)c(C)c1)CC(=O)C(C)(C)C here?
Its growth inhibition is -12.1% (inactive).

Which growth inhibition does the source give for CCCCCCCSCC(=O)OCC here?
Its growth inhibition is -19.8% (inactive).

Which growth inhibition does the source give for CO[C@H]1C[C@H](n2cc(C)c(=O)[nH]c2=O)O[C@@H]1CO here?
The growth inhibition was -9.75% (inactive).

With Cc1cc(Cl)ccc1NC(=O)C1C(=O)N(c2ccc(Cl)cc2C)C(=O)/C1=N\N (configuration not stated) as the compound, how does the growth inhibition read?
The growth inhibition was -31.4% (inactive).

With C=CCc1cc2c(C)cc(=O)oc2c(C)c1OC(C)=O as the compound, how does the growth inhibition read?
The growth inhibition was -23.8% (inactive).

For CCCCCCCCOC(=O)NC1c2ccccc2Oc2c(C)cccc21 (configuration not stated), which growth inhibition is on record?
Its growth inhibition is 5.9% (inactive).

Which growth inhibition does the source give for CC(=O)Nc1nnn(C)n1 here?
The growth inhibition was -5.55% (inactive).

With CNC(=O)C(C(=O)NC)c1ccccc1 as the compound, how does the growth inhibition read?
The growth inhibition was -4.65% (inactive).

With O=[n+]1c2c(n([O-])c3ccccc31)CCCCCCCCCC2 as the compound, how does the growth inhibition read?
Its growth inhibition is -1.95% (inactive).

Which growth inhibition does the source give for CCOC(=O)c1cc(C)ncc1N here?
Its growth inhibition is 7.4% (inactive).

For CC[N+](CC)(CC)Cc1cn(S(=O)(=O)c2ccccc2)c2ccccc12, which growth inhibition is on record?
Its growth inhibition is -0.7% (inactive).

For N#CCCC1(CCC#N)CCCC(CCC#N)(CCC#N)C1=O, which growth inhibition is on record?
Its growth inhibition is 7.6% (inactive).

With Clc1ccc2c(c1)C(=P(c1ccccc1)(c1ccccc1)c1ccccc1)c1cc(Cl)cc(Cl)c1-2 as the compound, how does the growth inhibition read?
Its growth inhibition is 52.6% (inactive).

Which growth inhibition does the source give for CCCCN1CCC(N)=NC1=O here?
Its growth inhibition is -24.9% (inactive).

Which growth inhibition does the source give for CC1CCCN1CCOC(=O)C(c1ccccc1)C1CCCC1 (configuration not stated) here?
Its growth inhibition is 35.5% (inactive).

For CCc1n[nH]c(=O)n1-n1c(C)ccc1C, which growth inhibition is on record?
The growth inhibition was -25.9% (inactive).

With NC(Cc1cc(Br)c(Oc2ccc(O)cc2)c(Br)c1)C(=O)O (configuration not stated) as the compound, how does the growth inhibition read?
Its growth inhibition is 12.8% (inactive).
